Screens deposited in PubChem BioAssay by Johns Hopkins Ion Channel Center.
Compounds with a hit are over-represented: about 1.6% of the library has one in this group of screens.
KCNQ2 pot: potentiators of rat KCNQ2 potassium channel | O88943 | CHO-K1 KCNQ2, FluxOR thallium flux fluorescence; hits give high values | B-score at 10 µM | actives 0.54% (n = 310,000);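 active means fluorescence ratio B-score at least 3 SD of library B-scores, with initial fluorescence B-score within 3 of them, cut at about 5.3 in these data; same plate scores as AID 2156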;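 further: B-score of peak minus minimum over baseline fluorescence ratio after K+ and Tl+ stimulus; positive B-score means potentiation of KCNQ2 with more thallium influx and brighter signal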
Target sequence (O88943 whole entry, looked up): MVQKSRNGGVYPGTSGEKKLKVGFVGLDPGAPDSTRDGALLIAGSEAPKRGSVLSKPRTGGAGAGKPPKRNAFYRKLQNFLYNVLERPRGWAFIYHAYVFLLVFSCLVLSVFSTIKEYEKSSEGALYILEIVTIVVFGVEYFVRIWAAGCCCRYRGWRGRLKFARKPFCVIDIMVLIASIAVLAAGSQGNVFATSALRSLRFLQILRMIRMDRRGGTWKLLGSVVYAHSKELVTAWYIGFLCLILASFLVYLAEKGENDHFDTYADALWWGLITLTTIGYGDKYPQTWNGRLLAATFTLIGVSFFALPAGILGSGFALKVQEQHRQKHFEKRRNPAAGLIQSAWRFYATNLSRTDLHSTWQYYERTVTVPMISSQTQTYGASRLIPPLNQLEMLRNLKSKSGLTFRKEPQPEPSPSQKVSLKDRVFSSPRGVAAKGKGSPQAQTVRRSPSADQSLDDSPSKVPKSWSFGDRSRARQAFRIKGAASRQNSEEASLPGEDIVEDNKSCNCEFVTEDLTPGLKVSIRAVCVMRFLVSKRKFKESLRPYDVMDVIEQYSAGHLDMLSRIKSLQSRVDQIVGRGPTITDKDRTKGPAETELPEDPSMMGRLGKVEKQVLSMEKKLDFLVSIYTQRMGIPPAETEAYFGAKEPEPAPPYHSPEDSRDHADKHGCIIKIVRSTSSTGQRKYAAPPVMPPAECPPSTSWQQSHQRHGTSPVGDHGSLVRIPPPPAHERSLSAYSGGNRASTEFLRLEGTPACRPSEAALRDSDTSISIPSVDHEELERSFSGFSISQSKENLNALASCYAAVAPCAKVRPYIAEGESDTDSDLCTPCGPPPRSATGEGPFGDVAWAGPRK
KCNQ2 inh: KCNQ2 (rat) channel inhibition; actives 1.1% (n = 310,000); CHO-K1 KCNQ2, FluxOR thallium flux, 20 min; hits give low values; O88943; AID 2156; B-score at 10 µM;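 active means fluorescence ratio B-score at most minus 3 library SDs, with starting brightness B-score within 2 library SDs, cut at about -5.5 in these data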
Kir21 confirm: confirmation of mouse Kir2.1 potassium channel inhibitors; shares compounds with KCNQ2 pot; Kir2.1-expressing cells, FluxOR thallium flux fluorescence; hits give low values; Tl flux remaining, % of negative control (hits give low values), % at 10 µM; actives 41% (n = 2,300); AID 2032;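 active means Primary-screen hit whose thallium flux fell at least 3 control SD below untreated wells in both duplicates, with normal baseline fluorescence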
HEK293 Tl flux: alters thallium flux in parental HEK293 cells, Kir2.1 counter-screen; shares compounds with KCNQ2 pot; FluxOR thallium flux fluorescence; 0% = unstimulated blank wells; FluxOR signal as % of negative control (100 = no effect), % at 10 µM; actives 19% (n = 2,300);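 active means dye signal at least 3 control SD above or below untreated wells in both duplicates, raw fluorescence within 3, either direction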;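 further: percent is based on the flux ratio of peak minus minimum fluorescence over baseline F0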
CHO-K1 ctr: parental CHO-K1 activity in KCNQ2 potentiator counter-screen; shares compounds with KCNQ2 pot; parental CHO-K1 cells, FluxOR thallium flux fluorescence; zero = vehicle mean+3SD, 100% = vehicle-minus-blank window; activity increase over 3SD of controls, % at 10 µM; actives 43% (n = 1,200); AID 2282;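 active means signal rise of at least 3 SD above the untreated control mean, in both duplicate wells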;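 further: counter screen of KCNQ2 potentiator hits so any rise reflects channel-independent effects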
KCNQ1 sel pot: tests whether KCNQ2 potentiators also act on human KCNQ1; shares compounds with KCNQ2 pot; CHO KCNQ1 stable, FluxOR thallium flux fluorescence; beyond 3SD, as % of vehicle-control signal; activation over 3SD threshold, % at 10 µM; actives 28% (n = 1,200);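 active means fluorescence ratio rise of at least 3 SD of vehicle wells above their mean, in both replicate wells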
KCNQ2 pot conf: rat KCNQ2 channel potentiator confirmation. shares compounds with KCNQ2 pot. CHO-KCNQ2 cells, FluxOR thallium flux fluorescence. potentiation, less the hit threshold, % at 10 µM. actives 68% (n = 1,200). AID 2287;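 active means fluorescence ratio rising 3 SD or more over the vehicle control mean in both replicates, plus primary screen hit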;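 further: peak minus minimum thallium fluorescence divided by baseline after K/Tl stimulus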
Kir21 spec: selectivity of KCNQ2 potentiators: effect on mouse Kir2.1; shares compounds with KCNQ2 pot; HEK293 Kir2.1, FluxOR thallium flux fluorescence; activity over 3SD threshold, % at 10 µM; actives 2% (n = 1,200); AID 2345;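 active means fluorescence ratio rise of at least 3 SD above the vehicle-control mean, seen in both replicates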
KCNQ2 W236L MoA: rat KCNQ2 W236L mutant potentiation by KCNQ2 potentiators | shares compounds with KCNQ2 pot | CHO KCNQ2-W236L, automated patch clamp current | actives 10% (n = 940) | current increase over 3SD of negative controls (%), hits give high values, % at 25 µM | AID 2558;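 active means current increase at least 3 SD of the untreated controls above them in both duplicate recordings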
Large screens that a line does not name were inactive (follow-up assays come after a bar, where shown).

CCCc1ccccc1OCCNS(=O)(=O)c1cc2c(cc1C)OCC(=O)N2	none | Kir21 confirm 64.5% | HEK293 Tl flux inactive
CCN(CC)C(=O)Cn1c(=O)n(CCCC(=O)NCc2ccccc2)c(=O)c2sccc21	none (no result: KCNQ2 pot)
Cc1ccc(Cl)cc1N1CCN(C(=O)c2ccc(CN3CCOCC3)cc2)CC1	none
O=C(NC(=S)Nc1nc(-c2ccccc2)cs1)c1ccco1	KCNQ2 pot 5.4 | Kir21 confirm inactive | HEK293 Tl flux inactive | CHO-K1 ctr inactive | KCNQ1 sel pot 81 | KCNQ2 pot conf 1.2 | Kir21 spec inactive | KCNQ2 W236L MoA inactive
COc1ccccc1N1CCN(C(=O)C(C)N(c2ccc(C)cc2)S(C)(=O)=O)CC1 (centres undefined)	none (no result: KCNQ2 pot)
CC(=O)Nc1ccccc1OCC(=O)NCCC1=CCCCC1	none
Oc1c(Br)cc(Br)cc1/C=N/n1c(-c2ccccc2)n[nH]c1=S	KCNQ2 pot 10.5 | Kir21 confirm inactive | HEK293 Tl flux inactive | CHO-K1 ctr 12.0 | KCNQ1 sel pot inactive | KCNQ2 pot conf 11.4 | Kir21 spec inactive | KCNQ2 W236L MoA inactive
COc1ccc(-c2cc3c(=O)n(CC(=O)Nc4cccc(Cl)c4)ncn3n2)cc1	none
CC(C)(C)c1ccccc1NC(=O)N1CCNC(=O)C1CC(=O)Nc1ccc(F)cc1 (centres undefined)	none
COc1cc(OC)cc(C(=O)NNC(=O)C(=O)Nc2cc(OC)c(Cl)cc2OC)c1	KCNQ2 pot 9.3 | Kir21 confirm inactive | HEK293 Tl flux 182% | CHO-K1 ctr inactive | KCNQ1 sel pot inactive | KCNQ2 pot conf inactive | Kir21 spec inactive | KCNQ2 W236L MoA inactive
O=c1cc(-c2ccccc2)cc(-c2ccccc2)n1O	KCNQ2 pot 6.6 | Kir21 confirm inactive | HEK293 Tl flux 334% | CHO-K1 ctr inactive | KCNQ1 sel pot 97 | KCNQ2 pot conf 14 | Kir21 spec inactive | KCNQ2 W236L MoA inactive
CN1CCN(CC(O)COc2ccc(Cl)cc2)CC1 (centres undefined)	none
O=C(NC(=S)Nc1ccc(C(F)(F)F)cc1)c1csnn1	KCNQ2 pot 21.2 | Kir21 confirm inactive | HEK293 Tl flux 398.0% | CHO-K1 ctr 2.2 | KCNQ1 sel pot inactive | KCNQ2 pot conf 69.4 | Kir21 spec inactive | KCNQ2 W236L MoA inactive
COc1ccc(OC2CCN(S(=O)(=O)c3cccc(F)c3)CC2)cc1	none (no result: KCNQ2 pot)
CCc1cc(Cn2nc(-c3ccccc3)cc2C(=O)NCc2ccccc2OC)on1	none (no result: KCNQ2 pot)
CC1(C)C2CCC1(CS(=O)(=O)NCc1ccc(C(F)(F)F)cc1)C(=O)C2 (centres undefined)	none (no result: KCNQ2 pot)
O=C(COc1c(F)c(F)c(C(F)(F)F)c(F)c1F)Nc1ccc(N2CCOCC2)c(Cl)c1	none
O=C(COc1ccc(Cl)cc1)NNC(=O)c1ccc2c(=O)n3c(nc2c1)CCC3	none
CC1CCN(CC(=O)Nc2ccc(N3CCCCCC3)cc2)CC1	KCNQ2 pot 5.9 | CHO-K1 ctr 7.2 | KCNQ1 sel pot inactive | KCNQ2 pot conf inactive | Kir21 spec inactive
O=C(C(Cc1ccccc1)n1cccc1)N1CCN(Cc2ccccc2)CC1 (centres undefined)	none (no result: KCNQ2 pot)
COc1ccc(S(=O)(=O)NC2CC(=O)N(c3cccc(F)c3)C2)cc1OC (centres undefined)	none
COc1ccc(NC(=O)CN(C)C(=O)c2cc(-c3ccccc3)nc3ccccc23)cc1	none (no result: KCNQ2 pot)
COc1cccc(-c2nnc(NC(C)=O)o2)c1	none
COc1ccc(NC(=O)c2ccccc2NC(=O)c2ccccc2)cc1	none
O=C(O)c1cc(NN=Nc2ccc(Br)cc2)cc([N+](=O)[O-])c1	KCNQ2 pot 7.4 | Kir21 confirm inactive | HEK293 Tl flux inactive | CHO-K1 ctr inactive | KCNQ1 sel pot 33 | KCNQ2 pot conf 16 | Kir21 spec inactive | KCNQ2 W236L MoA inactive
COc1ccc(OCC(=O)Nn2c(-c3cccc(OC)c3)nc3ccccc3c2=O)cc1	none (no result: KCNQ2 pot)
N#Cc1ccccc1NC(=O)CSC1=Nc2ccccc2C2CC=NN12 (centres undefined)	none (no result: KCNQ2 pot)
COc1ccc(/C(O)=C2\C(=O)C(=O)N(c3cc(C)on3)C2c2cccc(OC)c2OC)cc1C (centres undefined)	none
Nc1ncccc1OCc1ccc(Cl)c(Cl)c1	KCNQ2 pot 5.4 | Kir21 confirm inactive | HEK293 Tl flux inactive | CHO-K1 ctr inactive | KCNQ1 sel pot inactive | KCNQ2 pot conf inactive | Kir21 spec inactive
C/C=C(\C)C(=O)OC1c2c(ccc3ccc(=O)oc23)OC(C)(C)C1OC(C)=O (centres undefined)	none
CCn1c(SCC(=O)NCc2ccccc2)nnc1C(CO)NC(=O)c1ccccc1 (centres undefined)	none (no result: KCNQ2 pot)
COc1ccc(CCNCC(O)c2ccccc2)cc1 (centres undefined)	none
O=C(Nc1cccc2c1CCCC2)c1ccccc1Cl	none
Cc1ccc(C2=NS(=O)(=O)N(C)C(C(=O)N3CCOCC3)=C2)cc1	none
O=C(C1CC2C=CC1C2)N1CCN(c2ccccc2)CC1 (centres undefined)	none (no result: KCNQ2 pot)
CCC(C)(C(=O)NC1CCCC1)N(C(=O)CNC(=O)c1ccccc1)c1c(C)n(C)n(-c2ccccc2)c1=O (centres undefined)	none (no result: KCNQ2 pot)
COc1ccc(N2CCN(C(=O)COC(=O)c3cnccn3)CC2)cc1	none
COc1cccc(-c2nnc(Nc3nc4c(F)cccc4s3)o2)c1	KCNQ2 pot 9.74 | Kir21 confirm inactive | HEK293 Tl flux 234.5% | CHO-K1 ctr inactive | KCNQ1 sel pot 36.6 | KCNQ2 pot conf 28.7 | Kir21 spec inactive | KCNQ2 W236L MoA inactive
COc1ccc(Oc2c(-c3ccc(O)cc3O)n[nH]c2C)cc1	none (no result: KCNQ2 pot) | Kir21 confirm 61% | HEK293 Tl flux inactive
COc1cccc(OCc2cc(C(=O)NCC3CCCCC3)no2)c1	none (no result: KCNQ2 pot)
O=C(NCc1ccc(Cl)cc1)c1ccc2ccccc2n1	none (no result: KCNQ2 pot)
CC(C)c1ccc(C(C)NCCS(=O)(=O)c2ccc(Cl)cc2)cc1 (centres undefined)	none (no result: KCNQ2 pot) | Kir21 confirm 56% | HEK293 Tl flux inactive
CSc1ccc(CN2CCC(C(=O)NCc3ccc(C)cc3)CC2)cc1	none (no result: KCNQ2 pot)
O=C(Nc1ccc2c(c1)OCO2)C(c1ccccc1)N1CCCCC1 (centres undefined)	none (no result: KCNQ2 pot)
COCCNC(=O)Cc1cn(C)c2ccccc12	none
O=C(CCl)NCc1cc(-c2ccc(Cl)cc2)no1	none
